Hits are enriched below; roughly 4.7% of the tested compounds scored in any of these assays.
D1 agonist = agonists of human D1 dopamine receptor. 360,000 compounds, 1% hits. HEK293 T-REx D1 cells, calcium flux, agonist mode. P21728. activation, % at 2 µM
Target sequence (P21728 whole entry, looked up): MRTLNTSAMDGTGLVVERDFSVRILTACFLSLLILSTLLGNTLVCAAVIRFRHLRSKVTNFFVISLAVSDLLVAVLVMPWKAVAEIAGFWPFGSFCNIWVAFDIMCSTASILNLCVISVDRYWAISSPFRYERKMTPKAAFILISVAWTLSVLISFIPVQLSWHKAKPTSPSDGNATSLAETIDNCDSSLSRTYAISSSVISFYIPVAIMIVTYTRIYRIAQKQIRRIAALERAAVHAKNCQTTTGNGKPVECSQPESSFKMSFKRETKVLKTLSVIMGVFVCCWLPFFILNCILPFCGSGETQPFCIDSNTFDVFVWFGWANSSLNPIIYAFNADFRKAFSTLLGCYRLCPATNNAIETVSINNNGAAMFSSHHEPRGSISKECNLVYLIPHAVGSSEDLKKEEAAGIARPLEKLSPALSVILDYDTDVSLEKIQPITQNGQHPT
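Tetracycline-induced HEK293 TREx D1 cells, force-coupled to calcium signalling, were dye-loaded with a no-wash calcium kit. Compound was pin-added after a 10 s baseline. Fluorescence was read kinetically at 1 cycle/s for 180 s, with calcium rises flagged as agonism.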
TRHR agonist-1 = TRH receptor (human) agonism | P34981 | TRHR cells, calcium flux fluo-8, FDSS agonist mode | activation, % at 2 µM | 360,000 compounds, 0.18% hits | AID 493084
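TRHR-expressing cells, plated overnight in medium with 10% serum, were loaded with fluo-8 calcium dye at room temperature. After a 10 s baseline, library compound was pin-added and calcium release was recorded kinetically (ex 480/em 530) as agonist response.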
TRHR enhancer-1 = allosterically enhances the human TRH receptor | TRHR cells, fluo-8 calcium fluorescence, EC20 TRH enhancement | enhancement, % at 2 µM | AID 493056 | 360,000 compounds, 0.66% hits; in the data active = enhancement above about 30%
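TRHR-expressing cells loaded with fluo-8 calcium dye were read kinetically (ex 480/em 530) during compound addition, then stimulated with an EC20 of TRH (10 nM final). Enhancement of the Gq-mediated intracellular calcium response was scored.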
D1 antag = antagonists of human D1 dopamine receptor; 360,000 compounds, 3.2% hits; HEK293 TREx D1 cells, calcium flux, dopamine EC80; active compounds read low; activity change, negative = inhibition, % at 10 µM; in the data active = activity change below about -30%
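Tetracycline-induced HEK293 Trex D1 cells, force-coupled to calcium, dye-loaded; compounds added and read 180 s, then EC80 dopamine added and calcium flux tracked kinetically another 180 s.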
D1 PAM = human D1 dopamine receptor positive modulation. HEK293 TREx D1 cells, calcium flux, dopamine EC20 potentiation. potentiation, % at 10 µM. 360,000 compounds, 0.036% hits. AID 504651; in the data active = potentiation above about 30%
TRHR enhancer-2 = confirmation of human TRH receptor allosteric enhancers. shares compounds with TRHR enhancer-1. activity change, negative = inhibition, % at 46.1 µM. TRH receptor cell assay, enhancer confirmation qHTS. AID 493076. 970 tested, under 10 active; active = well fitted curve in the direction sought with a large enough effect; inconclusive = small, poorly fitted or top-dose-only effect, or another doubt; inactive = no such curve, though single readings can be large; an effect the other way counts as inactive or inconclusive;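 also: compound effect scored on response to added TRH at EC20 of 10 nM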
TRHR agonist-2 = confirmation of human TRH receptor agonists; 970 compounds, 8% hits; Potency, µM (titrated, usually from 46.1 µM), most hits filed as activators; shares compounds with TRHR enhancer-1; TRHR-expressing cells, agonist activation read-out; active = well fitted curve in the direction sought with a large enough effect; inconclusive = small, poorly fitted or top-dose-only effect, or another doubt; inactive = no such curve, though single readings can be large; an effect the other way counts as inactive or inconclusive; also: nearly all actives have a fitted effect of over 75% in size
Numbers stand for hits; - = inactive; ? = inconclusive; . = no result given. Rule as the data show it, unless noted: active = activation above about 30%; inactive = the rest.

SMILES | D1 agonist | TRHR agonist-1 | TRHR enhancer-1 | D1 antag | D1 PAM | TRHR enhancer-2 | TRHR agonist-2
Cc1ccc(NC(=O)CSc2nc3nc(C)c(Br)cc3[nH]2)cc1F | - | - | 80.5 | -30.8 | - | - | -
COc1ccc(C(=O)C(OC(=O)c2ccccc2)c2ccccc2)cc1 (stereo not given) | - | - | - | - | - | . | .
Cc1ccc(C(=O)CSc2nnc(C(C)C)n2C)cc1C | - | - | 42 | - | - | - | -
O=C(O)/C=C/c1cc(F)c(S(=O)(=O)N2CCN(S(=O)(=O)c3ccc4c(c3)OCCO4)CC2)cc1F | - | - | - | - | - | . | .
c1ccc(-n2cccc2CNC2CCCCC2)cc1 | - | - | 48 | - | - | - | -
CC(=O)c1c(C)[nH]c(C(=O)CN2CCN(S(=O)(=O)c3ccccc3[N+](=O)[O-])CC2)c1C | - | - | 45 | -31 | - | - | -
Cc1ccc2c(c1)N(C(=O)CCC(=O)N1CCN(c3cccc(C)c3C)CC1)CCO2 | - | - | - | - | - | . | .
Cc1ccc(NC(=O)c2cc(S(=O)(=O)N3CCCC3)cn2C)cc1C | - | - | 47 | - | - | - | -
O=C(NNC(=S)NC(=O)c1ccccc1[N+](=O)[O-])c1ccccc1O | - | - | - | - | - | . | .
COc1cccc(N2CCN(C(=O)C(CCSC)NS(=O)(=O)c3ccc4c(c3)oc(=O)n4C)CC2)c1 (stereo not given) | - | - | - | - | - | . | .
Cc1ccc(C)c(N(CC(=O)NCc2ccco2)C(=O)CNS(=O)(=O)c2ccccc2)c1 | - | - | - | - | - | . | .
O=C(NCC(c1ccco1)N1CCc2ccccc21)c1ccccc1 (stereo not given) | - | - | 51.3 | - | - | - | -
CC(=NCCc1ccccc1)C1=C(O)CCC1=O | - | - | - | - | - | . | .
Cc1cc(C)cc(N(CC(=O)NCCc2ccc(Cl)cc2)S(=O)(=O)c2c(C)noc2C)c1 | - | - | - | - | - | . | .
O=C1CC(c2ccccc2)Sc2nc3ccccc3n21 (stereo not given) | - | - | 42.3 | - | - | - | -
OC(COc1ccccc1)CN1CCCCCC1 (stereo not given) | - | - | 42.2 | - | - | ? | -
CC(=O)c1c(C)[nH]c(C(=O)COC(=O)COc2ccccc2F)c1C | - | - | 51.9 | - | - | - | -
CCN(CC)Cc1cc(CCNC(=O)c2ccc(Cl)cc2)ccc1O | - | - | - | . | - | . | .
O=C(CCc1nc2ccccc2c(=O)[nH]1)Nc1cc(Cl)ccc1N1CCCC1 | - | - | 47.1 | - | - | - | -
O=C(Nc1ccc2c(c1)CCCN2C(=O)c1cccs1)c1ccccc1Cl | - | - | - | - | - | . | .
COc1cc(C(=O)Nc2cccc(-c3cn4cccnc4n3)c2)cc(OC)c1OC | - | - | 63 | - | - | - | -
COc1ccc(-c2nc(CNS(=O)(=O)c3ccc(C)cc3)cs2)cc1 | - | - | - | - | - | . | .
N#CCC(=O)Nc1ccc(C(=O)NCC2(N3CCOCC3)CCCCC2)cc1 | - | - | - | - | . | . | .
N#Cc1ccc(-c2ccccc2)nc1SCCN1CCOCC1 | - | - | - | - | - | . | .
Cc1c(NC(=O)Cn2nc(C(=O)O)c3ccccc3c2=O)c(=O)n(-c2ccccc2)n1C | - | - | 46.1 | - | - | - | -
SMILES | D1 agonist | TRHR agonist-1 | TRHR enhancer-1 | D1 antag | D1 PAM | TRHR enhancer-2 | TRHR agonist-2
COc1ccc(Nc2nc(N)c([N+](=O)[O-])c(N3CCN(C)CC3)n2)cc1 | - | - | 45.9 | - | - | - | -
CC(C)c1ccc(N(CC(=O)NCCCN2CCOCC2)S(=O)(=O)c2ccccc2)cc1 | - | - | 48.0 | - | - | - | -
CCN(C(=O)Cn1nc(C(=O)O)c2ccccc2c1=O)C1CCCCC1 | - | - | 44.2 | - | - | - | -
C/C(=N\Nc1cc(C)nc(-c2ccccc2O)n1)c1ccccc1 | - | - | - | - | - | . | .
CC(NC(=O)c1cc(-c2ccc(Cl)cc2)on1)c1ccccc1 (stereo not given) | - | - | - | - | - | . | .
c1ccc2c(c1)ncn2CCCCOc1ccc2c(c1)CCC2 | - | - | 51 | - | - | - | -
O=C(NC(=S)Nc1cccc2c(O)cccc12)c1ccccc1[N+](=O)[O-] | - | - | 50 | - | - | - | -
Cc1cc2c(cc1C)-n1c(-c3ccccc3)c3c(=O)n(C)c(=O)n(C)c3c1C(c1ccco1)N2 (stereo not given) | - | - | - | - | - | . | .
CCCS(=O)(=O)N1CCN(S(=O)(=O)c2ccccc2[N+](=O)[O-])CC1 | - | - | - | - | - | . | .
Cc1cccc(C(=O)NCC(c2cccs2)S(=O)(=O)c2cccs2)c1 (stereo not given) | - | - | - | . | - | . | .
CC(C)(C)NC(=O)CSc1nc2cccnc2n1C1CCCCC1 | - | - | 51 | - | - | - | -
Cc1cc(N2CCN(C)CC2)nc2ccc(NC(=O)Nc3cccc(Cl)c3)cc12 | - | - | - | - | - | . | .
O=C(O)c1cccc(CN2C(=O)c3ccccc3C2=O)c1 | - | - | - | - | - | . | .
CS(=O)(=O)c1ccc(Cl)c(NC(=O)COC(=O)c2c(Cl)cccc2Cl)c1 | - | - | 41 | - | - | - | -
CCC(C)N1CC(=O)N2C(c3ccc(OC)cc3OC)c3[nH]c4ccccc4c3C[C@H]2C1=O (stereo not given in full) | - | - | 75.0 | - | - | - | -
COc1ccccc1N1C(=O)c2cccc3c(N(C)CCO)ccc(c23)C1=O | 56 | 61 | - | - | - | - | 21µM
O=C(CCNC(=O)c1ccc(Cl)cc1)Nc1ccc(F)cc1F | - | - | - | -47 | - | . | .
O=C(Cn1c(=O)n(Cc2ccc(F)cc2)c(=O)c2sc3ccccc3c21)Nc1ccc(F)cc1F | - | - | - | - | - | . | .
Cc1c(NC(=O)C(C)OC(=O)c2c3c(nc4ccccc24)CCC3)c(=O)n(-c2ccccc2)n1C (stereo not given) | - | - | 49.5 | - | - | - | -
CN(C(=O)Cn1cc(S(=O)(=O)Cc2ccccc2Cl)c2ccccc21)c1ccccc1 | - | - | - | - | - | . | .
CCN(C(=O)CSc1nc(-c2ccc(C(C)C)cc2)no1)c1ccccc1 | - | - | - | - | - | . | .
CCn1c(C(=O)N2CCC(C(=O)NCCc3ccc(C)cc3)CC2)cc2sccc21 | - | - | - | - | - | . | .
Cc1c(O)ccc2cc(S(=O)(=O)c3ccccc3)c(=O)oc12 | 31.6 | 37.4 | - | - | - | - | 23.1µM
CCOC(=O)/C(C#N)=C(C)/C=C1\Sc2ccccc2N1CC | 44.8 | 32.7 | - | - | - | - | 20.6µM

Assay outcomes deposited in PubChem BioAssay by National Center for Advancing Translational Sciences (NCATS).
